This excerpt belongs to a sample that is enriched for hits.
NS1 function inh – qHTS Assay for Inhibitors of Influenza NS1 Protein Function | Potency, µM (highest dose often 46.1 µM), inactives show at the highest dose activity, positive = more growth | hit rate 0.4% among 270,000 | AID 2326, 2010; note: potency is the fitted concentration of half-maximal effect; actives are rising curves; nearly all actives have a fitted effect of over 50% in size
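Read-out: OD600 growth recovery of NS1-expressing budding yeast. Cells grown overnight at 30C in -URA glucose medium, washed, resuspended and diluted 1:100 in 2% galactose assay medium, pH 6.0. Same strain lacking NS1 served as positive control.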
Tb PYK inh – qHTS of Trypanosoma Brucei Inhibitors. Potency, µM (highest dose often 76.8 µM), inactives show at the top dose activity, negative = inhibition, actives largely listed as inhibitors. TbPYK enzyme, Kinase-Glo Plus ATP luminescence, 45 min. pyruvate kinase (Trypanosoma brucei), Q57TT1. hit rate 0.12% among 410,000; active = well fitted curve in the direction sought with a large enough effect; inconclusive = small, poorly fitted or top-dose-only effect, or another doubt; inactive = no such curve, though single readings can be large; an effect the other way counts as inactive or inconclusive; note: potency is the fitted concentration of half-maximal effect; % is set by controls: 0 for no effect and ±100 for the full control effect; nearly all actives have a fitted effect of over 50% in size
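Activity of T. brucei pyruvate kinase was followed by Kinase-Glo Plus luminescence after the enzyme reacted 45 min at room temperature with 130 uM ADP (final) and substrate. Test compounds were added before ADP at multiple concentrations.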
SARS PLP yeast – qHTS of Yeast-based Assay for SARS-CoV PLP; S. cerevisiae expressing SARS-CoV PLpro, growth rescue; Potency, µM (highest dose often 32.9 µM), for the others: at the top dose activity, positive = growth rescue, actives largely listed as activators; hit rate 0.19% among 330,000; AID 485353, 2010; note: potency is the fitted concentration of half-maximal effect; 0% is about no effect; nearly all actives have a fitted effect of over 55% in size
LmPK inhibitor – qHTS Assay for Inhibitors of Leishmania Mexicana Pyruvate Kinase (LmPK). Potency, µM (top dose mostly 57.5 µM), for the others: at the highest dose activity change, negative = inhibition, most hits filed as inhibitors. hit rate 0.37% among 290,000. purified LmPK, Kinase-Glo ATP luminescence, 1 h; active = well fitted curve in the direction sought with a large enough effect; inconclusive = small, poorly fitted or top-dose-only effect, or another doubt; inactive = no such curve, though single readings can be large; an effect the other way counts as inactive or inconclusive; note: potency is the fitted concentration of half-maximal effect; % is set by controls: 0 for no effect and ±100 for the full control effect
Target sequence (Q27686 whole entry, looked up): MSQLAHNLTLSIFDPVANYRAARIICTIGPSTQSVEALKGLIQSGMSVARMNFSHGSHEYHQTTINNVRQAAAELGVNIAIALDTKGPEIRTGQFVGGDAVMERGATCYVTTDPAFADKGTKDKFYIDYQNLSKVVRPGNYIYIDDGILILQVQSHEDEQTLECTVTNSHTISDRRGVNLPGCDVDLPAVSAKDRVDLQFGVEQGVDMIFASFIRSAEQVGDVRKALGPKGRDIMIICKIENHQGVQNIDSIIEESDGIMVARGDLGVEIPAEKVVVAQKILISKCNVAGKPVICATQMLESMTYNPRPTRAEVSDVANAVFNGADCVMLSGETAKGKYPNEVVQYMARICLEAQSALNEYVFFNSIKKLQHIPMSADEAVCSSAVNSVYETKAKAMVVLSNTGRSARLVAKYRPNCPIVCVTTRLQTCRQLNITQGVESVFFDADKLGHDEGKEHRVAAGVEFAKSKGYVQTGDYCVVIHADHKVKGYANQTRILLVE
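qHTS format; LmPK 0.1 nM; substrates PEP 0.5 mM and ADP 0.1 mM. One-hour room-temperature incubation, then coupled luciferase luminescence; 0.5 nM enzyme wells mark activation.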
Shiga toxin inh – A qHTS for Small Molecule Inhibitors of Shiga Toxin | hit rate 9.2% among 290,000 | AID 2315, 2010 | Vero cells, Shiga toxin protein synthesis inhibition reporter | inhibition, % at 38.7 µM; in the data active = inhibition mostly above about 28%, no sharp cut-off; inactive = mostly below about 43%; note: 0% is about no effect
CHX counter – Cycloheximide Counterscreen for Small Molecule Inhibitors of Shiga Toxin; cell reporter, cycloheximide protein synthesis inhibition counterscreen; max response, %; hit rate 12% among 300,000; AID 2314, 2010; in the data active = max response mostly above about 13%, no sharp cut-off; inactive = mostly below about 14%; note: read at 38.3 µM for the half of the compounds with a filed dose; 0% is about no effect
* hit, by the source's call; u = inconclusive; x = no result given; + = active, no number; ! = a repeat was not active. Unless noted, calls come from the whole dose curve.

SMILES | NS1 function inh | Tb PYK inh | SARS PLP yeast | LmPK inhibitor | Shiga toxin inh | CHX counter
CN(C)C(=O)CCCc1nc(-c2ccc(Cl)cc2)no1 | -6% | -5% | 2% | -5% | 156* | 38*
CSc1ccc(Cn2c(C)c(C(=O)NCc3cccc(Cl)c3)sc2=O)cc1 | x | -9% | x | x | x | x
CCCN(CCC)C(=O)C(CCC(=O)OCCCN1CCN(CCOC(=O)Cc2c(C)n(C(=O)c3ccc(Cl)cc3)c3ccc(OC)cc23)CC1)NC(=O)c1ccccc1 (centres undefined) | x | -6% | x | x | x | x
CC(Cc1ccco1)NC(=O)c1ccc(C(F)(F)F)cc1 (centres undefined) | 2% | 0% | -1% | -3% | + | 43*
Cc1ccc(N2C(=O)CC(N3CCN(C)CC3)C2=O)cc1 (centres undefined) | -3% | x | -25% | 5% | 4 | -4
Cc1ccc(OCc2cn3cccnc3n2)cc1 | u | -6% | 3% | -2% | 104* | 55*
CCCn1c(C)cs/c1=N\C(=S)Nc1ccccc1 | 9% | 1% | 6% | -3% | 9 | -5
Cc1cc(C)cc(NC(=O)C2CCCN(c3nnc(-n4c(C)ccc4C)s3)C2)c1 (centres undefined) | x | -1% | x | x | x | x
Cc1cccc(NC(=O)CCc2ccc(C)o2)c1 | -12% | -31% | -2% | -3% | 46 | 18*
CCc1ccccc1NC(=O)C1COc2ccccc2O1 (centres undefined) | 1% | -6% | 3% | 13% | x | 7
CN=CC1=C(O)CC(C)(C)CC1=O | 1% | 2% | 2% | -3% | -21 | 2
Cc1ccc2c(c1C)NC(=O)CC2c1ccc(Cl)cc1Cl (centres undefined) | x | 0% | x | x | x | x
O=C(Nc1ccncc1)C1COc2ccccc2O1 (centres undefined) | -6% | -2% | 3% | 3% | 49 | 11*
CC1=NC(C)(C)CC2CCC(O)C12 (centres undefined) | x | -4% | x | x | x | x
Cc1cccc(OCCCC(=O)N2CCCc3ccccc32)c1C | 1% | -7% | -7% | 3% | 10 | 28*
Cc1nc(N)sc1-c1csc(NCc2ccccc2)n1 | u | -11% | 6% | 3% | 15 | 5
C=C(C)CSc1nc(N)c2c(C)c(C)sc2n1 | -6% | 3% | 20% | 1% | 48 | 19*
O=C(O)c1ccc(-c2nc3ccccc3[nH]2)cc1 | 4% | u | -4% | u | -12 | 1
O=C(N/N=C/c1cccs1)c1cnccn1 | -11% | -8% | -5% | -5% | 32* | 13
Cc1ccc(-n2nnc3ccccc3c2=O)cc1C | -15% | -12% | -10% | -2% | 100* | 50*
Cc1cccn2cc(CCNS(=O)(=O)c3ccc([N+](=O)[O-])cc3)nc12 | 6% | 4% | 9% | 5% | -17 | -3
CN(C(=O)C1CCCCC1)C1(C)CCS(=O)(=O)C1 (centres undefined) | x | -3% | 2% | x | x | x
O=C(CCNS(=O)(=O)c1ccccc1)OCc1ccc([N+](=O)[O-])cc1 | x | 2% | x | x | x | x
Cc1c(Br)c([N+](=O)[O-])nn1CC(=O)Nc1sc2c(c1C(=O)OC(C)C)CCCC2 | -1% | -5% | 10% | 4% | 123* | 44
O=C(Nc1nc2c(Cl)cccc2s1)C1CC1 | -45% | -1% | -32% | 5% | 27 | 15
SMILES | NS1 function inh | Tb PYK inh | SARS PLP yeast | LmPK inhibitor | Shiga toxin inh | CHX counter
COc1ccc(-c2nnc(SCC(=O)Nc3ccc(C)c(C)c3)s2)cc1 | x | 1% | x | x | x | x
CC(C)=CC(=O)OCC(=O)Nc1ccc(Cl)cn1 | -22% | 0% | -19% | -4% | 13 | 19*
c1cc(-c2cccs2)nc(-c2cccs2)c1 | -7% | 2% | -4% | -4% | 53* | 46*
O=C1c2ccccc2S(=O)(=O)N1Cc1nnc(-c2ccccc2Br)o1 | -17% | 3% | -18% | 2% | 5 | 12
Cc1cc2c(=O)n(C)c(SCC(=O)Nc3ccccc3)nc2s1 | 7% | 1% | -4% | 3% | 55* | 22*
C=CCNCCOCCOc1ccc(C)cc1Br | 10% | 39% | -15% | -1% | 47 | 28*
Cc1ccc(-c2ocnc2C(=O)Nc2nc(C)cs2)cc1 | 15% | -5% | 0% | 6% | x | 72*
Cc1cccc(-n2nnc(-c3nc(-c4cccs4)no3)c2N)c1C | x | -2% | x | x | x | x
COc1ccc(-n2c(C)cc(C(=O)Cn3nnc4ccccc4c3=O)c2C)cc1 | -20% | -6% | -6% | 6% | 18 | 15*
COc1ccc2c(Cl)c(C(=O)N/N=C/c3ccc4c(c3)OCO4)sc2c1 | 1% | 4% | 3% | 4% | 8 | 6
CCOC(=O)C(=O)Nc1ccccc1C(=O)NCc1ccccc1 | -3% | -1% | 0% | 1% | 85* | 33*
CC1CCCCN1C(=O)CSc1nc2ccsc2c(=O)n1Cc1ccccn1 (centres undefined) | u | 0% | 3% | 7% | 40* | 14
Cc1cccc(OCC(=O)NC2CCCCCC2)c1C | 10% | 1% | 2% | -4% | -16 | 4
CCC[C@H](NC(=O)[C@H](CC(C)C)N(C)C(=O)CNC(=O)[C@@H](NC(=O)[C@H](Cc1ccccc1)NC(=O)[C@H](CCCCN)NC(=O)[C@@H](N)CC(=O)O)C(C)C)C(N)=O | x | x | x | x | -12 | -1
CCc1cccc(CC)c1NC(=O)CN1CCN(c2ccccc2)CC1 | -18% | -12% | 7.1µM* | -11% | -28 | -5
Cc1ccc2cc3cc(C(=O)NC4CC4)oc3nc2c1 | -5% | -11% | -4% | 1% | 30 | 26*
Cc1ccc(Cc2cnc(NC(=O)c3cccs3)s2)cc1 | -49% | -5% | u | 2% | 192* | 46*
Cc1cc(=O)oc(C)c1C(=O)OCC(=O)c1ccc(Cl)cc1 | -16% | 4% | -8% | 1% | 80* | 35*
N=C(N)c1ccc(OCCCOc2ccc(C(=N)N)cc2)cc1 | x | -4% | x | x | x | x
Oc1ccc(-c2cnc3ccccc3n2)cc1 | x | -13% | x | x | x | x
O=C(/C=C/c1ccccc1)Nc1cccnc1Oc1ccccc1F | -11% | 5% | -3% | 4% | 76* | 62*
Cc1nc(C(F)(F)F)ccc1C(=O)NCC(O)c1ccccc1 (centres undefined) | -3% | -24% | 0% | 5% | 71* | 45*
C=C1SC(=Nc2ccccc2Cl)N(C(=O)c2sc3ccccc3c2Cl)C1(C)C | -7% | 7% | -4% | 13% | 99* | 50*
COc1cccc(/C=N/N=C(\N)c2nonc2N)c1O | x | 1% | 0% | -8% | 116* | 35*
Cc1cc(NC(=O)CSc2nnc(-c3ccccc3F)n2N)no1 | x | -1% | 9% | x | x | x
SMILES | NS1 function inh | Tb PYK inh | SARS PLP yeast | LmPK inhibitor | Shiga toxin inh | CHX counter
COc1ccc(C(=O)Nc2ccc3ncccc3c2)cc1 | -33% | -15% | -11% | -13% | -11 | 12
O=[N+]([O-])c1nn(-c2ccc3c(c2)OCCO3)n(O)c1=NCc1ccccc1Cl | -5% | 1% | 4% | -6% | 90* | 46*
COc1ccc2c(c1)CC/C(=C\c1ccc(C)o1)C2=O | -12% | -12% | -6% | -6% | 91* | 56*
O=C(Cn1cc([N+](=O)[O-])ccc1=O)NCc1ccc(Cl)cc1Cl | -2% | -1% | -4% | -5% | 24* | 33*
CCC(Sc1nc2nccnc2c(=O)n1Cc1ccc(Cl)cc1)C(=O)NC1CCCCC1 (centres undefined) | x | 6% | x | x | x | x
Cc1cc(OCC(=O)N(Cc2ccc(N(C)C)cc2)CC2CCCO2)ccc1Cl (centres undefined) | x | -19% | x | x | x | x

Compound activity as filed in PubChem.
